Laboratory results reported in PubChem BioAssay (NCATS).
Where “and” joins values, the source holds several entries; their conditions need not be identical. Identical values can stand only once. Inconclusive results are not listed. A call without a number means that no potency is given here. Values without a mark were called inactive. Calls of active or inactive are those of the source. The call rests on the fitted dose curve; in most records, active means well fitted inhibition curve with a large enough effect; inconclusive means small, poorly fitted or top-dose-only effect; inactive means flat fitted curve, though single readings scatter.

The compounds below were run against Glutathione peroxidase 1 (Homo sapiens) (UniProt P07203) (assay: Primary qHTS Assay for Inhibitors of Recombinant Selenoprotein Glutathione Peroxidase 1 (GPX1) (AID 1845191; further: nearly all actives have a fitted effect of over 65% in size)). Settings: recombinant GPX1, GR-coupled NADPH fluorescence, 15 min; series mostly up to 48.8 µM.
Glutathione peroxidase 1 (Homo sapiens), sequence (P07203 whole entry, looked up): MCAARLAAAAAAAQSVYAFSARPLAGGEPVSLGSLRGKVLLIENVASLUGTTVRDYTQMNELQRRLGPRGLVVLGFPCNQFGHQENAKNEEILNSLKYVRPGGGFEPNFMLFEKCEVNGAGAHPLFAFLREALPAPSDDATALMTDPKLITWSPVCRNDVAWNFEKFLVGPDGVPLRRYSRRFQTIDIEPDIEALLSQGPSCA
Excerpt: Assay Provider: Elias S.J. Arner MD PhD.
Department of Medical Biochemistry and Biophysics
Karolinska Institutet, Solna, Stockholm, Sweden
Selenoprotein glutathione peroxidases (GPX), like the ubiquitously expressed GPX1 and the ferroptosis modulator GPX4, enact their antioxidant activities by reducing hydroperoxides using glutathione. […] GPX1 and GPX4 inhibitors have thus shown promise as anti-cancer agents. Existing inhibitors are often promiscuous, or modulate GPX activity only indirectly, so novel direct inhibitors identified through screening against GPX1 and GPX4 could be valuable. Here, we developed optimized glutathione reductase (GR)-coupled GPX assays for the biochemical high-throughput screen (HTS) of almost 12,000 compounds with known mechanisms of action. Initial hits were triaged using a GR counter-screen, assessed for isoform specificity using a separate GPX2 assay, and were assessed for general selenocysteine-targeting activity using a thioredoxin reductase (TXNRD1) assay. With this suite of assays, we identified novel GPX1/GPX2- and GPX4-specific inhibitors and can here present a validated pipeline for future discovery research for selenoprotein-targeting agents.
SEQUENCE No. (e.g., 1, 2, 3, etc.); […] (e.g., Cells, Incubation, Reagent, etc.); VALUE; DESCRIPTION.
1; Reagent 1; 3 uL; GPx1 enzyme or no enzyme control in 1536-well, black, solid Greiner assay plate.
2; Compound; 25 nL; Kalypsis pin tool (Wako USA) equipped with a 1536-well pin head.
3; Incubation; 30 min; room temperature.
4; Reagent 2; 1 uL; 10 nM GPX1, 1 mM GSH, 0.5 mM CHP, 0.5 mM NADPH, 100 nM GR, 0.01% BSA substrate
5; Detection; Fluorescence; ViewLux microplate reader, excitation 340 nm and emission 450 nm.
6; Incubation; 15 min; room temperature.
7; Detection; Fluorescence; ViewLux microplate reader, excitation 340 nm and emission 450 nm.
NOTES (numbers refer to Sequence numbers above)
1. 3 uL of 16.66 nM GPX1 and 0.016% BSA in assay buffer (50 mM Tris-HCl, 2 mM EDTA (pH 7.5), 150 mM NaCl) was added to columns 3-48 of 1536-well assay plates using a BioRAPTR Flying Reagent Dispenser (Let's Go Robotics (LGR), Carlsbad, CA). A no-enzyme control (0.01% BSA in TES assay buffer) was added to columns 1-2.
2. 25 nL of test compounds and DMSO controls were added to each well with a pin tool (Kalypsys).
3. The assay plates were incubated for 30 minutes at room temperature.
4. 1 uL of master mix (500 nM glutathione reductase (GR), 5 mM reduced glutathione (GSH), 2.5 mM NADPH in assay buffer) was added. 1 uL of cumene hydroperoxide (CHP) ([2.5 mM] in 50% EtOH) was then added within 5 minutes to initiate the reaction. Final concentrations were: 10 nM GPX1, 1 mM GSH, 0.5 mM CHP, 0.5 mM NADPH, 100 nM GR, 0.01% BSA.
5. Initial fluorescence readout (t=0) at 340/450 nm was measured using a ViewLux multimodal detector (PerkinElmer, Waltham, MA).
7. Endpoint fluorescence readout (t=15) at 340/450 nm was measured 15 min after room temperature incubation.

| SMILES | Potency | activity, negative = inhibition | outcome |
| --- | --- | --- | --- |
| CCCCCCCCCC(=O)N[C@@H](Cc1c[nH]c2ccccc12)C(=O)N[C@H](CC(N)=O)C(=O)N[C@@H](CC(=O)O)C(=O)N[C@@H]1C(=O)NCC(=O)N[C@@H](CCCN)C(=O)N[C@@H](CC(=O)O)C(=O)N[C@H](C)C(=O)N[C@@H](CC(=O)O)C(=O)NCC(=O)N[C@H](CO)C(=O)N[C@@H]([C@@H](C)CC(=O)O)C(=O)N[C@@H](CC(=O)c2ccccc2N)C(=O)O[C@@H]1C | inactive |  |  |
| Cc1cc(Nc2nc(N[C@@H](C)c3ccc(F)cc3)c(C#N)cc2F)n[nH]1 | inactive |  |  |
| CN1c2cc(O)c(N=NC(N)=O)cc2CC1S(=O)(=O)O (stereo not given) | inactive |  |  |
| CC(C)[C@H](C(=O)Nc1ccc(C(=O)NO)cc1)c1ccccc1 | inactive |  |  |
| COc1c(OCCCN2CCOCC2)ccc2c3n(c(=NC(=O)c4cnc(N)nc4)nc12)CCN3 |  | -31.4% [at 9.52 µM] and 3.3% [at 9.52 µM] | inactive [at 9.52 µM] |
| Cc1ccc(C(=O)Nc2ccc(CN3CCN(C)CC3)c(C(F)(F)F)c2)cc1C#Cc1cnc2cccnn12 | inactive |  |  |
| Cc1c(NC(=O)OC[C@@H]2COCCN2)cn2ncnc(Nc3ccc4c(cnn4Cc4cccc(F)c4)c3)c12 | inactive |  |  |
| CNC(=O)c1ccccc1Nc1nc(Nc2ccc(N3CCOCC3)cc2OC)ncc1Cl | inactive |  |  |
| Nc1cccc(-c2cc3c(Oc4cccc(O)c4)ncnc3[nH]2)c1 | inactive |  |  |
| COc1cc(OC2CCN(C)CC2)ccc1Nc1ncc2c(n1)n(C1CCCC1)c(=O)n2C | inactive |  |  |
| Cn1c2ccccc2c2c3c(c4c5ccccc5n(CCC#N)c4c21)CNC3=O | inactive |  |  |
| CNC(=O)c1ccc(-c2cnc3ncc(Cc4ccc5ncccc5c4)n3n2)cc1F | inactive |  |  |
| CN1CC[C@@H](c2c(O)cc(O)c3c(=O)cc(-c4ccccc4Cl)oc23)[C@@H](O)C1 | inactive |  |  |
| CCCNC(=O)Nc1ccc(Oc2ncnc3cc(OC)c(OC)cc23)cc1Cl | inactive |  |  |
| Cn1c(=O)n(-c2ccc(C(C)(C)C#N)cc2)c2c3cc(-c4cnc5ccccc5c4)ccc3ncc21 | inactive |  |  |
| CC(=O)OCC(=O)[C@@]1(O)[C@H](C)C[C@H]2[C@@H]3C=C(C)C4=Cc5c(cnn5-c5ccccc5)C[C@]4(C)[C@@H]3[C@@H](O)C[C@@]21C | inactive |  |  |
| CC(C)c1noc(N2CCC(COc3ccc(-c4ccc(S(C)(=O)=O)cc4)nc3)CC2)n1 | inactive |  |  |
| CNC(=O)CN1CCC(Oc2cc3c(Nc4cccc(Cl)c4F)ncnc3cc2OC)CC1 | inactive |  |  |
| O=C(O)CCCc1c[nH]c2ccccc12 | inactive |  |  |
| Cc1nc(Nc2n[nH]c3c2CN(C(=O)N[C@H](CN(C)C)c2ccccc2)C3(C)C)c2sccc2n1 | inactive |  |  |

| SMILES | Potency | activity, negative = inhibition | outcome |
| --- | --- | --- | --- |
| CC(C)c1cc(C(=O)N2Cc3ccc(CN4CCN(C)CC4)cc3C2)c(O)cc1O | inactive |  |  |
| C=CC(=O)Nc1cc2c(Nc3ccc(F)c(Cl)c3)ncnc2cc1OCCCN1CCOCC1 | inactive |  |  |
| Nc1ncnc2c1c(-c1cccc(OCc3ccccc3)c1)cn2C1CC(CN2CCCC2)C1 (stereo not given) | inactive |  |  |
| O=C(O)c1ccc2c(c1)nc(Nc1cccc(Cl)c1)c1ccncc12 | inactive |  |  |
| COc1ccc(CC2c3cc(OC)c(OC)cc3CC[N+]2(C)CCC(=O)OCCCCCOC(=O)CC[N+]2(C)CCc3cc(OC)c(OC)cc3C2Cc2ccc(OC)c(OC)c2)cc1OC (stereo not given) | inactive |  |  |
| Cc1ccc2nc(NC(=O)CSc3nc4c(c(=O)n3-c3ccccc3)SCC4)sc2c1 | inactive |  |  |
| COc1cccc2nc(-c3cccs3)nc(NN3C(=O)C=C(C)C3=O)c12 | inactive |  |  |
| CN(c1ncccc1CNc1nc(Nc2ccc3c(c2)CC(=O)N3)ncc1C(F)(F)F)S(C)(=O)=O | inactive |  |  |
| CC(=O)c1c(C)c2cnc(Nc3ccc(N4CCNCC4)cn3)nc2n(C2CCCC2)c1=O | inactive |  |  |
| Clc1ccc2ncc(-c3cccc(NC4CNC4)n3)n2c1 | inactive |  |  |
| C[C@@H](Oc1cc(-c2cnn(C3CCNCC3)c2)cnc1N)c1c(Cl)ccc(F)c1Cl | inactive |  |  |
| COc1ccc2c(c1)CC[C@@H](CN(C)CC(=O)O)[C@H]2c1ccccc1 | inactive |  |  |
| Nc1nc(Nc2ccc(S(N)(=O)=O)cc2)nn1C(=O)c1c(F)cccc1F | inactive |  |  |
| CC(C)(C)OC(=O)Nc1ccc(-c2cc(C(=O)NCCCCCCC(=O)NO)no2)cc1 | inactive |  |  |
| CNC(=O)c1c(F)cccc1Nc1nc(Nc2cc3c(cc2OC)CCN3C(=O)CN(C)C)nc2[nH]ccc12 | inactive |  |  |
| O=C(c1ccc(Nc2nccc(-c3cc4ccccc4s3)n2)cc1)N1CCC(N2CCCC2)CC1 | inactive |  |  |
| c1cc(-c2cnn3cc(-c4ccc(OCCN5CCCCC5)cc4)cnc23)ccn1 | inactive |  |  |
| Cc1cc(Nc2cc(CN3CCOCC3)c3nc(C)c(Cc4ccc(Cl)cc4F)n3n2)n[nH]1 | inactive |  |  |
| CCn1cc(-c2ccnc3[nH]c(-c4cccc(CN(C)C)c4)cc23)c(-c2ccc(NC(=O)N(C)C)cc2)n1 | inactive |  |  |
